Among all 310,000 compounds or so, about 14,000 (4.5%) showed an effect of 50% or more. Effects have a minus sign here. The list comes from a sample in which strong results are over-represented; it also holds similar structures and randomly drawn compounds.
The compounds below were run against human ether-à-go-go-related gene (hERG) potassium channel (human, UniProt Q12809) (assay: primary screen, population patch clamp on CHO cells stably expressing hERG; higher = less effect of the substance).
Chain of human ether-à-go-go-related gene (hERG) potassium channel (Q12809 whole entry, looked up): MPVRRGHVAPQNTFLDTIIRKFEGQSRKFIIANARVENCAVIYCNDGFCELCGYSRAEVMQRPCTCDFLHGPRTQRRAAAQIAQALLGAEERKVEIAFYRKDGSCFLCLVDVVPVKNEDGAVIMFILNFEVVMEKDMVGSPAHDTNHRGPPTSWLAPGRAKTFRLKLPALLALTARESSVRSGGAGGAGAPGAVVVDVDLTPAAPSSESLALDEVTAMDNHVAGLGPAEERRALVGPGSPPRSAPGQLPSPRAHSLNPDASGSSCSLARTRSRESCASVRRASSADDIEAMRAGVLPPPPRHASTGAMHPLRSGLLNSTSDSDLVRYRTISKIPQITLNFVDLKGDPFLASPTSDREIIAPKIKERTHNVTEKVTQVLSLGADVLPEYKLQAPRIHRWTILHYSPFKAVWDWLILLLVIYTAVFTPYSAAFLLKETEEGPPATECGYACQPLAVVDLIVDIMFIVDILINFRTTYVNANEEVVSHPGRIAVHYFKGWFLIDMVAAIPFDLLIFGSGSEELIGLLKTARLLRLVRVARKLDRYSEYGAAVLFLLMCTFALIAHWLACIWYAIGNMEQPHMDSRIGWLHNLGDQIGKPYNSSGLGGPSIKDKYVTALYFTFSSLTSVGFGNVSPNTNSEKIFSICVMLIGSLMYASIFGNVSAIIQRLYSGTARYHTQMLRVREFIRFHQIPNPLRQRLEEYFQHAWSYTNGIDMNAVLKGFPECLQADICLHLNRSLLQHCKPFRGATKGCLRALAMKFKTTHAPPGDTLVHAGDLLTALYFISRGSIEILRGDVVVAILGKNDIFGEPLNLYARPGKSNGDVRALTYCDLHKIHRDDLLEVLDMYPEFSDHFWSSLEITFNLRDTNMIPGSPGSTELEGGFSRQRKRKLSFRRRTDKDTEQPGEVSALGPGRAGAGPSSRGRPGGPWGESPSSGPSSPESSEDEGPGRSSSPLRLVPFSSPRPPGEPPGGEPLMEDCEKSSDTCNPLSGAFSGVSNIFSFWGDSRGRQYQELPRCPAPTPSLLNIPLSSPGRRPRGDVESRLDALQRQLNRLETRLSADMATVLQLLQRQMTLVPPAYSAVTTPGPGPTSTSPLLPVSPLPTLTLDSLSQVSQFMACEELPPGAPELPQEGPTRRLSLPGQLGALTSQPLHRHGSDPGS
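Also: peak tail current of the secondary pulse compared with the same well before compound.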

SMILES | hERG current change (%, negative = inhibition) at 10uM
CCCn1ncc(CN2CCC(n3nccc3NC(=O)CCc3ccccc3)CC2)c1C | -26.2%
COc1ccc(C)cc1N(CC(=O)N1CCCCCC1)S(C)(=O)=O | 12.2%
COc1ccc(/C=C(\NC(=O)c2ccccc2)C(=O)NCCN2CCOCC2)cc1 | -34.3%
CCc1ccc(S(=O)(=O)N2CCCC(N3CCN(c4ccc(OC)cc4)CC3)C2)cc1 (centres unmarked) | -65.4%
Cc1noc(C)c1C(=O)NCCc1ccc(S(N)(=O)=O)cc1 | -23.7%
Cc1ccccc1C(=O)NC(=S)Nc1ccccc1[N+](=O)[O-] | 18.1%
O=C(CN1CCN(c2ccccc2F)CC1)NCc1ccc(Cl)cc1 | -19.1%
CCn1c(SC(C)C(=O)N2CCOCC2)nc2sc(C)c(C)c2c1=O (centres unmarked) | 3.37%
CCCOc1ccc(N2C(=O)CC(N(CCc3ccc(OC)cc3)C(=O)c3ccccc3)C2=O)cc1 (centres unmarked) | -10.6%
CSCCOC(=O)c1[nH]c2c(c1C)C(=O)CC(c1ccco1)C2 (centres unmarked) | -1.18%
CCOC(=O)CN1C(=O)Nc2ccc(Br)cc2C1c1ccccc1 (centres unmarked) | -56.7%
COc1ccc2c(c1)c1c(n2C(C)=O)C(OC(C)=O)=NCC1 | -8.94%
[O-][n+]1c2ccccc2c2n1CCN1CCOC21c1ccc(Cl)cc1 (centres unmarked) | -42.3%
Cc1ccccc1C(=O)N1CCN(c2ccc(NC(=O)c3ccco3)cc2)CC1 | 5.43%
CN(CCc1cn[nH]c1)Cc1nc(C(c2ccccc2)c2ccccc2)no1 | -38.5%
Br.O=C(CN1C2=NCCCN2c2ccccc21)c1ccc(Br)s1 | -67.2%
COc1ccccc1CCNC(=O)C(=O)NCC1OCCN1S(=O)(=O)c1ccc(Br)cc1 (centres unmarked) | -25.6%
Cc1ccc(C)c(N2CCN(C(=O)Nc3ccc4c(c3)N(C)C(=O)CS4)CC2)c1 | -21.8%
COc1ccc(C(=O)/C=C/c2cccs2)c(OC(=O)c2cccc([N+](=O)[O-])c2)c1 | 5.34%
O=C(NCc1cccc(Cl)c1)c1ccc(CS(=O)Cc2ccccc2Cl)o1 (centres unmarked) | -3.52%
Clc1ccccc1CN1CCC(Cc2ccccc2)CC1 | -12.1%

SMILES | hERG current change (%, negative = inhibition) at 10uM
COc1ccc(C(CNc2ncnc3sc(C)c(C)c23)N(C)C)cc1 (centres unmarked) | -56.4%
Cc1nc(N2CCN(C)CC2)c2c3c(sc2n1)CCCC3 | -11.4%
CCCCN(CCCC)CCNC(=O)c1cn(CC)c2ccc(S(=O)(=O)N3CCCC3)cc2c1=O | -65.7%
Cc1cc(Cl)cc(Br)c1OCCNCC(C)O (centres unmarked) | -18.7%
CCC(=O)NC(=S)NNC(=O)COc1ccc(Br)cc1 | 14.4%
O=C(CSc1nnc(-c2ccco2)o1)Nc1c(F)cccc1F | -1.95%
CN1C(=O)NC(c2ccc(O)cc2)C2=C1CN(c1cccc3ccccc13)C2=O (centres unmarked) | -11.8%
Br.CCCCCCC1CC(CSC(=N)N)OC1=O (centres unmarked) | -52.1%
O=C(NCCc1cccc(F)c1)/C(=C/c1cccnc1)NC(=O)c1ccccc1 | -36.4%
CCCCCCN1CC(=O)N2Cc3[nH]c4ccccc4c3C[C@H]2C1=O | -9.11%
COCCN(C)Cc1nc(C(c2ccccc2)c2ccccc2)no1 | 3.28%
CC(C)NC(=O)COc1coc(CN2CCN(Cc3ccccc3)CC2)cc1=O | 11.9%
CCCCCn1nc(C)c(/C=N\NC(=O)c2cc(C)oc2C)c1C | -65.5%
CCOC(=O)CSc1nc2c(c(=O)n1-c1ccc(OC)cc1)SCC2 | -9.55%
O=c1cc(CSc2nnc(C3CC3)n2Cc2ccccc2)nc2sccn12 | 11.7%
CCNS(=O)(=O)c1ccc(CCC(=O)NCc2cccnc2)cc1 | 16.8%
O=C(Nc1ccc(Cl)cc1)C(Cl)C(=O)c1ccccc1 (centres unmarked) | -3.81%
CC1CCC(C(C)C)C(OC(=O)COC(=O)c2cc(O)ccc2N)C1 (centres unmarked) | 12.9%
CC1=C(C(=O)Nc2ccccc2)C(c2ccco2)C(C#N)=C(SCC(N)=O)N1 (centres unmarked) | -3.31%
COc1ccccc1CNc1nc2ccccc2n1CCN1CCCCC1 | -61.5%

Source: article PMC4336329 (PLoS ONE, 2015)
